# Data as given in PubChem BioAssay AID2690 (NMMLSC, 2010).
# Among all 330,000 compounds or so, about 590 (0.18%) were called active. Many of the other results were omitted from the sample, so actives are more common in it than they were. Unmarked numbers belong to inactive results.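 How the source made its calls: active means superoxide response under a set limit, about three screen SD below normal (cut at about 65% in these data); inactive means the rest.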
# Experiment: reduction of superoxide in aged yeast, primary screen, HTS (AID 2690);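 further: yeast aged for seven days with compound at 30 °C before DHE staining; 100% = average MFI of all compound-treated wells on the plate with controls excluded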
# Details: S. cerevisiae aged cells, superoxide DHE fluorescence; at 10 µM; active compounds read low
row,Structure (SMILES),superoxide response (% of plate mean)
1,CCN(CC)c1nc(-c2ccccc2)cc(C(F)(F)F)c1C#N,87%
2,O=S(=O)(N1CCOCC1)N1CCN(c2ccccc2F)CC1,90.5%
3,O=C1CCCCC1C(=O)c1ccccc1 (stereo unspecified),88.5%
4,CCn1cc(C(=O)NCCO)c(=O)c2cc(F)c(N3CCN(C)CC3)cc21,99.8%
5,CCNC(=S)Nc1cccc(Cl)c1C,97.2%
6,C[n+]1cc(-c2ccccc2)oc1-c1ccccc1,96.2%
7,Cc1ccc(-c2cc(C(=O)NC3CCN(Cc4ccccc4)CC3)c3ccccc3n2)cc1,107%
8,CCCCOC(=O)Nc1sc2nc(C)cc(C)c2c1-n1cccc1,113%
9,CCOc1c(N2CCCCC2)c(=O)c1=O,105%
10,O=C(OC1CCCCC1=O)c1cccc(S(=O)(=O)NCc2ccccc2)c1 (stereo unspecified),91.2%
11,O=C(O)C1CCN(S(=O)(=O)N2CCOCC2)CC1,126%
12,COc1ccc(OCCCC(=O)OC(C)C(=O)Nc2ccccc2[N+](=O)[O-])cc1 (stereo unspecified),95.2%
13,COc1cccc(N(Cc2nnc3n2CCCCC3)C(=O)Nc2ccccc2F)c1,107%
14,O=C(Nc1ccncc1)c1ccc([N+](=O)[O-])cc1Cl,103%
15,NS(=O)(=O)c1ccc(CCNC(=O)CN2C(=O)c3ccccc3S2(=O)=O)cc1,111%
16,Cc1ccc(-c2nc(CS(=O)CC(=O)NC3CCCC3)c(C)o2)cc1 (stereo unspecified),108%
17,Cc1nn(CC(=O)Nc2ccc(F)cc2)c(=O)c2ccccc12,98.5%
18,CCOc1ccccc1NC(=O)C12CC3CC(C1)CC(c1ccc(C)cc1)(C3)C2,95.5%
19,O=C(Nc1ccc(Br)cn1)c1ccc([N+](=O)[O-])cc1Cl,64.7% (active)
20,Cc1cc(C(F)F)n2nc(C(=O)Nc3ccc(S(=O)(=O)NC45CC6CC(CC(C6)C4)C5)cc3)nc2n1,62.8% (active)
21,COc1ccc(CCNC(=O)Cc2ccc(C)cc2)cc1OC,102%
22,O=C(Nc1c(Cl)cccc1Cl)C1CCC1,111%
23,O=C1NC(=Nc2ccc(Cl)cc2)SC1Cc1cccc(Cl)c1Cl (stereo unspecified),121%
24,CC(=O)NC1=NN(C(C)=O)C(C)(c2ccc(C)cc2)S1 (stereo unspecified),108%
25,Cc1ccc(C(=O)OCC(=O)NC(=O)Cc2ccccc2)c(O)c1,110%
26,COc1ccc(/C=C(/CC(=O)Nc2ccc(C)cc2)c2nc3ccccc3s2)cc1,97.7%
